Results: PubChem BioAssay AID1159580 (chemical genetic matrix, 2015)
Among all 5,500 compounds or so, about 2,000 (36%) were called active. Roughly 18% stayed inconclusive and do not appear here. Cut-off read from the data, not from the text of the source: active = normalized growth mostly below about 0.91 (no sharp cut-off); inconclusive = no clear call, values can overlap the other calls; inactive = mostly above about 0.92. The list shows a part of the results.

Assay: chemical genetic growth profiling, strain panel (AID 1159580);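 note: tested at 20 µM; growth read once vehicle control cultures reached saturation at 30 °C; 1 = growth at the plate median or of vehicle wells; lower values mean less growth of the strain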
Settings: growth OD

Measured: normalized growth

C[n+]1ccccc1/C=N/O
inactive: S. cerevisiae deletion strains, locus YJR066W, strain TOR1, active compounds read low 0.986 | S. cerevisiae deletion strains, locus YKL009W, strain mrt4, active compounds read low 1.03 | S. cerevisiae deletion strains, locus YKL068W, active compounds read low 1.01 | S. cerevisiae deletion strains, locus YKL085W, strain MDH1 (second series), active compounds read low 1 | S. cerevisiae deletion strains, locus YKL085W, strain MDH1, active compounds read low 1 | S. cerevisiae deletion strains, locus YKL160W, strain elf1, active compounds read low 0.997 | S. cerevisiae deletion strains, locus YKL190W, strain CNB1, active compounds read low 1.01 | S. cerevisiae deletion strains, locus YKR001C, strain vps1, active compounds read low 0.989 | S. cerevisiae deletion strains, locus YKR026C, strain gcn3, active compounds read low 1.01 | S. cerevisiae deletion strains, locus YKR091W, strain srl3, active compounds read low 0.993 | S. cerevisiae deletion strains, locus YLL001W, strain dnm1, active compounds read low 0.973 | S. cerevisiae deletion strains, locus YLL026W, active compounds read low 0.996 | S. cerevisiae deletion strains, locus YLL041C, strain sdh2, active compounds read low 0.985 | S. cerevisiae deletion strains, locus YLR027C, strain aat2, active compounds read low 1.01 | S. cerevisiae deletion strains, locus YLR039C, strain RIC1, active compounds read low 1.01 | S. cerevisiae deletion strains, locus YLR058C, strain SHM2, active compounds read low 1.01 | S. cerevisiae deletion strains, locus YLR102C, strain apc9, active compounds read low 0.994 | S. cerevisiae deletion strains, locus YLR113W, strain HOG1, active compounds read low 0.999 | S. cerevisiae deletion strains, locus YLR221C, strain rsa3, active compounds read low 1.02 | S. cerevisiae deletion strains, locus YLR258W, strain gsy2, active compounds read low 0.991 | S. cerevisiae deletion strains, locus YLR262C, strain YPT6 (second series), active compounds read low 1.02 | S. cerevisiae deletion strains, locus YLR262C, strain YPT6, active compounds read low 1 | S. cerevisiae deletion strains, locus YLR268W, strain sec22, active compounds read low 0.998 | S. cerevisiae deletion strains, locus YLR320W, strain mms22, active compounds read low 0.981 | S. cerevisiae deletion strains, locus YLR330W, strain CHS5, active compounds read low 1.01 | S. cerevisiae deletion strains, locus YLR342W, strain FKS1 (second series), active compounds read low 1 | S. cerevisiae deletion strains, locus YLR342W, strain FKS1, active compounds read low 1.02 | S. cerevisiae deletion strains, locus YLR357W, strain rsc2, active compounds read low 0.958 | S. cerevisiae deletion strains, locus YLR370C, strain arc18, active compounds read low 1.01 | S. cerevisiae deletion strains, locus YLR371W, strain rom2, active compounds read low 0.993 | S. cerevisiae deletion strains, locus YLR384C, strain iki3, active compounds read low 1 | S. cerevisiae deletion strains, locus YLR418C, strain cdc73, active compounds read low 0.983 | S. cerevisiae deletion strains, locus YML016C, strain PPZ1, active compounds read low 1.01 | S. cerevisiae deletion strains, locus YML032C, strain rad52, active compounds read low 0.989 | S. cerevisiae deletion strains, locus YML120C, strain ndi1, active compounds read low 1.02 | S. cerevisiae deletion strains, locus YML124C, strain tub3, active compounds read low 1 | S. cerevisiae deletion strains, locus YMR058W, strain fet3, active compounds read low 1.01 | S. cerevisiae deletion strains, locus YMR078C, strain ctf18, active compounds read low 0.993 | S. cerevisiae deletion strains, locus YMR125W, strain sto1, active compounds read low 1 | S. cerevisiae deletion strains, locus YMR129W, active compounds read low 0.998 | S. cerevisiae deletion strains, locus YMR205C, strain PFK2, active compounds read low 1.01 | S. cerevisiae deletion strains, locus YMR223W, strain ubp8, active compounds read low 1.01 | S. cerevisiae deletion strains, locus YMR231W, strain pep5, active compounds read low 0.996 | S. cerevisiae deletion strains, locus YMR307W, strain GAS1, active compounds read low 0.992 | S. cerevisiae deletion strains, locus YNL067W, strain RPL9B, active compounds read low 1 | S. cerevisiae deletion strains, locus YNL071W, strain lat1, active compounds read low 1.01 | S. cerevisiae deletion strains, locus YNL128W, strain TEP1, active compounds read low 1.02 | S. cerevisiae deletion strains, locus YNL153C, strain GIM3, active compounds read low 1.01 | S. cerevisiae deletion strains, locus YNL183C, strain NPR1, active compounds read low 0.924 | S. cerevisiae deletion strains, locus YNL209W, strain ssb2, active compounds read low 1.02 | S. cerevisiae deletion strains, locus YNL233W, strain BNI4, active compounds read low 0.999 | S. cerevisiae deletion strains, locus YNL248C, strain rpa49, active compounds read low 0.978 | S. cerevisiae deletion strains, locus YNL250W, strain rad50, active compounds read low 1.01 | S. cerevisiae deletion strains, locus YNL271C, strain bni1, active compounds read low 1.01 | S. cerevisiae deletion strains, locus YNL298W, strain CLA4, active compounds read low 1.01 | S. cerevisiae deletion strains, locus YNL307C, strain MCK1, active compounds read low 0.992 | S. cerevisiae deletion strains, locus YNL322C, strain KRE1 (second series), active compounds read low 0.991 | S. cerevisiae deletion strains, locus YNR049C, strain mso1, active compounds read low 1.01 | S. cerevisiae deletion strains, locus YNR052C, strain pop2, active compounds read low 1 | S. cerevisiae deletion strains, locus YOL006C, strain TOP1, active compounds read low 1.01 | S. cerevisiae deletion strains, locus YOL012C, strain htz1 1.12 | S. cerevisiae deletion strains, locus YOL147C, strain pex11, active compounds read low 1 | S. cerevisiae deletion strains, locus YOR001W, strain rrp6, active compounds read low 0.992 | S. cerevisiae deletion strains, locus YOR061W, strain CKA2, active compounds read low 1.01 | S. cerevisiae deletion strains, locus YOR069W, strain VPS5, active compounds read low 1.01 | S. cerevisiae deletion strains, locus YOR070C, strain gyp1, active compounds read low 1 | S. cerevisiae deletion strains, locus YOR080W, strain dia2, active compounds read low 1 | S. cerevisiae deletion strains, locus YOR083W, strain WHI5, active compounds read low 0.948 | S. cerevisiae deletion strains, locus YOR106W, strain vam3, active compounds read low 0.995 | S. cerevisiae deletion strains, locus YOR136W, strain idh2, active compounds read low 0.993 | S. cerevisiae deletion strains, locus YOR144C, strain elg1, active compounds read low 0.994 | S. cerevisiae deletion strains, locus YOR184W, strain ser1, active compounds read low 0.985 | S. cerevisiae deletion strains, locus YOR231W, strain MKK1, active compounds read low 1.02 | S. cerevisiae deletion strains, locus YOR265W, strain rbl2, active compounds read low 1 | S. cerevisiae deletion strains, locus YOR270C, strain vph1, active compounds read low 1.04 | S. cerevisiae deletion strains, locus YOR290C, strain snf2, active compounds read low 1.03 | S. cerevisiae deletion strains, locus YOR316C, strain cot1, active compounds read low 1 | S. cerevisiae deletion strains, locus YPL051W, strain arl3, active compounds read low 1.02 | S. cerevisiae deletion strains, locus YPL055C, strain LGE1, active compounds read low 1.04 | S. cerevisiae deletion strains, locus YPL078C, strain atp4, active compounds read low 0.992 | S. cerevisiae deletion strains, locus YPL106C, strain sse1, active compounds read low 0.99 | S. cerevisiae deletion strains, locus YPL240C, strain hsp82, active compounds read low 1 | S. cerevisiae deletion strains, locus YPL256C, strain CLN2, active compounds read low 1.01 | S. cerevisiae deletion strains, locus YPR119W, strain clb2, active compounds read low 0.998 | S. cerevisiae deletion strains, locus YPR141C, strain kar3, active compounds read low 0.997 | S. cerevisiae deletion strains, locus YPR163C, strain tif3, active compounds read low 1.01 | S. cerevisiae deletion strains, locus YPR167C, strain met16, active compounds read low 0.992 | S. cerevisiae deletion strains, strain wtn01, active compounds read low 0.993 | S. cerevisiae strains, strain wild type, active compounds read low 1.01
